In PubChem BioAssay (NCATS):
Inconclusive results are not listed. Active and inactive are the calls of the source. Unless noted, calls come from the whole dose curve; as a rule, active = well fitted curve in the direction sought with a large enough effect; inconclusive = small, poorly fitted or top-dose-only effect, or another doubt; inactive = no such curve, though single readings can be large; an effect the other way counts as inactive or inconclusive.

Experiments:
[1] = AP1 Signaling Pathway (AID 357; active = well fitted curve in either direction with a large enough effect, not every such curve was filed as active;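 note: ME-180 reporter cells stimulated with EGF at its EC50 level; % is set by controls: 0 for no effect and ±100 for the full control effect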); conditions: ME-180 AP-1-bla reporter, EGF-induced, beta-lactamase ratio, 5 h; at 38 µM (top of the series)
How it was run: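 AP-1-bla ME-180 cells, Opti-MEM + 0.5% dialyzed FBS, plated overnight 37 °C. Cpd titration + EC50 EGF, 5 h 37 °C. CCF4 2.5 h RT; ex 405, em 460/530 ratio → %activity, AC50.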

[2] = target: Cytochrome P450 1A2 (Homo sapiens) (UniProt P05177); experiment: p450-cyp1a2 (AID 410; calls by dose curve;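 note: -100% = full effect of reference inhibitor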)
Chain of Cytochrome P450 1A2 (Homo sapiens) (P05177 whole entry, looked up): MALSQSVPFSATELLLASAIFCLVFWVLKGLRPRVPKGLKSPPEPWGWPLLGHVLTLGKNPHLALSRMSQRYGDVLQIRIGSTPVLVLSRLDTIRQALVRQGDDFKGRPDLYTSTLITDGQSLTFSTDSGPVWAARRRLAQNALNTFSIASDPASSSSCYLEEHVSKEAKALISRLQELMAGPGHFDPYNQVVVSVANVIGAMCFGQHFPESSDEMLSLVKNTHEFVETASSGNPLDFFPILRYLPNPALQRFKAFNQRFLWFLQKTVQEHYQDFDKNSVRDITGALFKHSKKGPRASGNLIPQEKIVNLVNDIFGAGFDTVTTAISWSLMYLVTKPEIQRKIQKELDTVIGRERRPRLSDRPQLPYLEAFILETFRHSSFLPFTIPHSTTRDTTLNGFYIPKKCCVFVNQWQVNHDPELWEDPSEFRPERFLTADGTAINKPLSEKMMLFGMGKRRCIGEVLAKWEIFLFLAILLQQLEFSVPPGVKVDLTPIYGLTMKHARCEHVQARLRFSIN
How it was run: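 Human CYP1A2 (20nM) demethylated Luciferin-ME at its Km (100uM) in 100mM KPO4. After 10 min compound preincubation, NADPH regeneration ran the reaction 60 min at room temperature. Luciferin was read by luminescence, normalized to 57 uM furafylline.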

[3] = NFAT Signaling Pathway (AID 444; active = well fitted curve in either direction with a large enough effect, not every such curve was filed as active;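 note: carbachol stimulus at about its EC50 of 1 µM final; % is set by controls: 0 for no effect and ±100 for the full control effect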); conditions: Jurkat NFAT-bla M1, carbachol, beta-lactamase ratio, 5 h; at 38 µM (top of the series)
How it was run: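 Jurkat cells carrying an NFAT-driven β-lactamase reporter and co-transfected muscarinic M1 receptor were treated with compound plus carbachol (1 uM final, an EC50 level) for 5 h at 37 °C. CCF4 loading followed for 1 h at RT; 460/530 nm ratio gave %activity.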

[4] = Stat Signaling Pathway (AID 446; active = well fitted curve in either direction with a large enough effect, not every such curve was filed as active;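 note: ME-180 cervical cancer cells given 40 pM IL-6 alongside compound; SIE-controlled beta-lactamase reporter measured as 460/530 nm FRET emission ratio; % is set by controls: 0 for no effect and ±100 for the full control effect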); conditions: ME-180 SIE beta-lactamase reporter, IL-6 stimulated, 5 h; at 38 µM (top of the series)
How it was run: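 ME-180 SIE-bla cells; overnight plating; cpd + IL-6 40 pM, 5 h, 37 C; LiveBLAzer 2.5 h RT; 460/530 nm emission ratio. Normalized to 300 pM IL-6 and 125 nM JAK inhibitor controls.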

[5] = target: Glucocorticoid receptor (Homo sapiens) (UniProt P04150); experiment: GR-GFP Redistribution (AID 450;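 active = compounds whose dose series gives a full or clear partial fitted curve of increased nuclear translocation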; note: potency is the fitted concentration of half-maximal effect); conditions: U2OS GR-GFP nuclear translocation, laser cytometry, 2 h
Chain of Glucocorticoid receptor (Homo sapiens) (P04150 whole entry, looked up, the tested form may be a part): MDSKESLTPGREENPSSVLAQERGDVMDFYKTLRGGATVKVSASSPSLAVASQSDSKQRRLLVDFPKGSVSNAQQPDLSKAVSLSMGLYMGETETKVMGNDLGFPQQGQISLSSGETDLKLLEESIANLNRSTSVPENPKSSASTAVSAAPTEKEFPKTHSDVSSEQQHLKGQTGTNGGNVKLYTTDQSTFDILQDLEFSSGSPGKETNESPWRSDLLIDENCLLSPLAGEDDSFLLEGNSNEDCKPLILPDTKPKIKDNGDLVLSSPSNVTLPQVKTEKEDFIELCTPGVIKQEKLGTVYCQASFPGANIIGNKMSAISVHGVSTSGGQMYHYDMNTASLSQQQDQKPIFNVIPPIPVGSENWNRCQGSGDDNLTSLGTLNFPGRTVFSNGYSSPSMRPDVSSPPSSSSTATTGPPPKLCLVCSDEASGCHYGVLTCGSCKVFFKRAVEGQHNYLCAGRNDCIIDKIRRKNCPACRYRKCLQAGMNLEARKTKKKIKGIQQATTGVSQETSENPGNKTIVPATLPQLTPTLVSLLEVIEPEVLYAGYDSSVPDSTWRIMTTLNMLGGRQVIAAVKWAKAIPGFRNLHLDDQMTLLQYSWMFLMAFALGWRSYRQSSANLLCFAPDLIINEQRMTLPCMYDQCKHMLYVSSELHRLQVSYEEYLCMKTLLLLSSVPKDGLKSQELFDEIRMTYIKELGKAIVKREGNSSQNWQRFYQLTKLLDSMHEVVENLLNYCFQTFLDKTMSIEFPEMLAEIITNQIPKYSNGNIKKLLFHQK

[6] = target: Glucocorticoid receptor (Homo sapiens) (UniProt P04150); experiment: GR-EFC Redistribution (AID 451; calls by dose curve; note: potency is the fitted concentration of half-maximal effect); conditions: CHO-K1 GR-EFC translocation, beta-gal luminescence, 2 h
How it was run: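 CHO-K1 cells stably expressing nuclear-localized β-gal enzyme acceptor and GR fused C-terminally to the enzyme donor fragment; ligand-driven nuclear translocation restores β-gal by complementation. Compounds titrated up to 46 uM final, 2 h at 37 °C; luminescence read.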

[7] = target: Mitogen-activated protein kinase 10 (Mus musculus) (UniProt Q61831); experiment: JNK3 AlphaScreen Assay (AID 530; active = well fitted curve in either direction with a large enough effect, not every such curve was filed as active;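 note: kinase came from lysate of stimulated human HepG2 cells; signal reports phosphorylation of biotinylated GST-cJun 1-79 at Ser73 with 10 µM ATP; % is set by controls: 0 for no effect and ±100 for the full control effect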)
How it was run: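 JNK3 came from HepG2 lysates pre-activated with IL-1beta and TNF-alpha and phosphorylated biotinylated GST-cJun (1-79) at 10 uM ATP, pH 7.6, room temperature. Compounds were titrated. AlphaScreen signal used anti-phospho-cJun (Ser73) antibody.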

[8] = target: 3',5'-cyclic-AMP phosphodiesterase 4B (Homo sapiens) (UniProt Q07343); experiment: qHTS Assay for Inhibitors of PDE-IV (AID 607; active = well fitted activation curve with a large enough effect in the main read-out, with a control signal flat, not every such curve was filed as active; note: % of control where 0% means no effect)
Chain of 3',5'-cyclic-AMP phosphodiesterase 4B (Homo sapiens) (Q07343 whole entry, looked up): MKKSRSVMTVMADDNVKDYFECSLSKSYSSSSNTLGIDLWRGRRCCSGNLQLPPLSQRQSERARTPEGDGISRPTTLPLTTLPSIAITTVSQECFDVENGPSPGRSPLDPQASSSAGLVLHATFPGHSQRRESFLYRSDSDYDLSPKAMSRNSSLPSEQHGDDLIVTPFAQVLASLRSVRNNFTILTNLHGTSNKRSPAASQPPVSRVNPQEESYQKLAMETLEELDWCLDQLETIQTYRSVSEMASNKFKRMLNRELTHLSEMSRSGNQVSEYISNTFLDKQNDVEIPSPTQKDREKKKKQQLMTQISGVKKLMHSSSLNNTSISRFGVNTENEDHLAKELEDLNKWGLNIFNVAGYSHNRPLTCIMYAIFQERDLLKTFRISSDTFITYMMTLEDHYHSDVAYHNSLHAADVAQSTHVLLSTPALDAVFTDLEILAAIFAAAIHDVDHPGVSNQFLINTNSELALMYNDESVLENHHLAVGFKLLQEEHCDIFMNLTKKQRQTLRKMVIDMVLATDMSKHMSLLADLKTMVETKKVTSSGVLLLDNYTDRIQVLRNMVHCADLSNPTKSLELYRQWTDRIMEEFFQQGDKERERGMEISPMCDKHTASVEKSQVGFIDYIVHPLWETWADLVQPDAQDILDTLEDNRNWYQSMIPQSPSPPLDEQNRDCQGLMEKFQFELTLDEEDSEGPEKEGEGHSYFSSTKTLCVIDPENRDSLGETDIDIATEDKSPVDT
How it was run: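 ACTOne HEK293 cells carry a modified cAMP-gated CNG channel and express endogenous PDE4; plated 1000 cells/well, compounds up to 22.9 uM final. Membrane-potential dye fluorescence (ex 535/em 590) was read; parental cells received 10 uM forskolin + 100 uM RO 20-1724.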

[9] = target: Guanine nucleotide-binding protein G(i) subunit alpha-1 (Homo sapiens) (UniProt P63096); experiment: qHTS Assay for Inhibitors of RGS12 GoLoco Motif Activity (Green Fluorophore) (AID 879);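 note: 0% = labeled peptide with Gαi1 and full inhibition = labeled peptide alone without protein; negative values mean loss of peptide binding seen as reduced polarization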
Chain of Guanine nucleotide-binding protein G(i) subunit alpha-1 (Homo sapiens) (P63096 whole entry, looked up): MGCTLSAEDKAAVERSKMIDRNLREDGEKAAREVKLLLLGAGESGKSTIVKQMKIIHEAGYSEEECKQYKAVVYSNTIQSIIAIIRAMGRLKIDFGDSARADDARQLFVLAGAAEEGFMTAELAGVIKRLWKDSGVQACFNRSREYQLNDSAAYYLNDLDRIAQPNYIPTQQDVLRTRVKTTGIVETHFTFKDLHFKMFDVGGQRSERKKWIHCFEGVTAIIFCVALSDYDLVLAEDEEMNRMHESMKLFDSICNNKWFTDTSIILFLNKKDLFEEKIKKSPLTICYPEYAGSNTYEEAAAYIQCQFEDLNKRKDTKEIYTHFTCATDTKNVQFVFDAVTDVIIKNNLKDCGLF
How it was run: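 Fluorescence polarization assay: 50 nM Gαi1 with 10 nM FITC-labeled RGS12 GoLoco peptide in 10 mM Tris pH 7.5, 150 mM NaCl, 0.1 mM GDP, 0.05% NP40, 10 min at room temperature with compound.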

[10] = qHTS Assay for Identification of Small Molecule Agonists for Thrombopoietin (TPO) Signaling Pathway (AID 917); note: % is set by controls: 0 for no effect and ±100 for the full control effect
How it was run: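 We measured Glycoprotein IIb promoter–luciferase output in IL-3-starved Ba/F3 murine cells expressing the human TPO receptor after 24 hrs at 37 C with compounds and 26 pM TPO.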

[11] = target: Muscarinic acetylcholine receptor M1 (Rattus norvegicus) (UniProt P08482); experiment: qHTS Assay for Antagonists of Acetylcholine Muscarinic M1 Receptor: Measurement of IP-One Response (AID 944); note: nearly all actives have a fitted effect of over 75% in size
Chain of Muscarinic acetylcholine receptor M1 (Rattus norvegicus) (P08482 whole entry, looked up): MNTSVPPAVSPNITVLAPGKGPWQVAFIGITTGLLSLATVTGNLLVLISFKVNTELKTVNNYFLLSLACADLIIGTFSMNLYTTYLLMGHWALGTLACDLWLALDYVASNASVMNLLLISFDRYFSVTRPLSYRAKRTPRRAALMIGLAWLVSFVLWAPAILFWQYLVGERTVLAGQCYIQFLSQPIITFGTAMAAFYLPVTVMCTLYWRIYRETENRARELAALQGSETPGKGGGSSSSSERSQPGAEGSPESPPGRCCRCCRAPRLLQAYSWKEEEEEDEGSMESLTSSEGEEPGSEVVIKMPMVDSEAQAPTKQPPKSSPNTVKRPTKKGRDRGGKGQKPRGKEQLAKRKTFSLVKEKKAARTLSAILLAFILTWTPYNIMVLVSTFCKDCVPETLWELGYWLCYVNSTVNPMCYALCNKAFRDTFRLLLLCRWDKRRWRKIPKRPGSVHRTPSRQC
How it was run: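 CHO cells expressing rat M1 receptor, recovered overnight, were pre-incubated 10 min with compound, then stimulated 30 min with carbachol at EC80 (200 nM) in LiCl-containing buffer, pH 7.4. IP1 accumulation was read by HTRF (620/665 nm).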

[12] = target: Pyruvate kinase (Leishmania mexicana) (UniProt Q27686); experiment: qHTS Validation Assay for Inhibitors of Leishmania Mexicana Pyruvate Kinase (AID 945);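 note: 0% = DMSO only neutral control wells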
Chain of Pyruvate kinase (Leishmania mexicana) (Q27686 2-499 E452W): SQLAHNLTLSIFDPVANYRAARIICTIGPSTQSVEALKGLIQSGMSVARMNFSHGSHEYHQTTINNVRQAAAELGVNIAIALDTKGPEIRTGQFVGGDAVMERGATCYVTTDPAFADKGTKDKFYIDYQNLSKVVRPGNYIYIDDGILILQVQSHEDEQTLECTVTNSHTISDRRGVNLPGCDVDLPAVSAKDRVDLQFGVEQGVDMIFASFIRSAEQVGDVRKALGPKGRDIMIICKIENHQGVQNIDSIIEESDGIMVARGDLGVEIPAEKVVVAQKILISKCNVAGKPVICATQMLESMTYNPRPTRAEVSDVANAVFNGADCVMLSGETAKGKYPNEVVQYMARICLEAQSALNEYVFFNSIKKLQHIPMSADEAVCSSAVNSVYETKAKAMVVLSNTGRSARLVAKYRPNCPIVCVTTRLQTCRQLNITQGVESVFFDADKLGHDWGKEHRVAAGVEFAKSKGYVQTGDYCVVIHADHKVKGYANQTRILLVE
How it was run: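 Eight-point qHTS titrations in triplicate, data normalized to DMSO neutral control. Reaction: 0.2 nM LmPYK E451W mutant, 0.5 mM PEP, 0.1 mM ADP, 7 mM MgCl2, pH 7.2, one hour at room temperature; luminescent ATP detection.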

[13] = target: Pyruvate kinase PKM (Homo sapiens) (UniProt P14618); experiment: qHTS Assay for Activators of Human Muscle Pyruvate Kinase (AID 954; active = well fitted curve in the direction sought with a large enough effect, not every such curve was filed as active;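 note: 0% = uninhibited enzyme and -100% = no enzyme or full thiadiazolimine inhibition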)
Chain of Pyruvate kinase PKM (Homo sapiens) (P14618 whole entry, looked up): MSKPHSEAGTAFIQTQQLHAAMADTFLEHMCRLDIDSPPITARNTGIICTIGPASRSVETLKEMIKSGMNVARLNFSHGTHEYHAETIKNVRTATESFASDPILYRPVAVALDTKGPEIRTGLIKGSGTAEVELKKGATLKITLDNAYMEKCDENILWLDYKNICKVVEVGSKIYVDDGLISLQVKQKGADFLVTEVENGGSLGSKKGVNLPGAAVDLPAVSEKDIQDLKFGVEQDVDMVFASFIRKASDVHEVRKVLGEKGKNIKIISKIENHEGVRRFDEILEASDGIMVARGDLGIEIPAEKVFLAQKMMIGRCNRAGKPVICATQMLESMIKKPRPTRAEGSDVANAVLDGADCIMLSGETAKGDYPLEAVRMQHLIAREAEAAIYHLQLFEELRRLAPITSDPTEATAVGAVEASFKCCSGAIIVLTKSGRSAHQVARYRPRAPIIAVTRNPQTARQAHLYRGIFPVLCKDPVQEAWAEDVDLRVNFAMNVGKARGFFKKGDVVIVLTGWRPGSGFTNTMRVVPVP
How it was run: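 Luminescence from a luciferase ATP-detection/stop reagent reported PKM2 activity. Reactions contained 0.1 nM purified human enzyme, 0.5 mM PEP, 0.1 mM ADP and 7 mM MgCl2 at pH 7.2, run 1 h at RT.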

[14] = target: Alpha-galactosidase A (Homo sapiens) (UniProt P06280); experiment: Counterscreen for Glucocerebrosidase Inhibitors: qHTS Assay for Human alpha-Galactosidase at pH 4.5 (AID 992); note: 0% is about no effect
Chain of Alpha-galactosidase A (Homo sapiens) (P06280 whole entry, looked up): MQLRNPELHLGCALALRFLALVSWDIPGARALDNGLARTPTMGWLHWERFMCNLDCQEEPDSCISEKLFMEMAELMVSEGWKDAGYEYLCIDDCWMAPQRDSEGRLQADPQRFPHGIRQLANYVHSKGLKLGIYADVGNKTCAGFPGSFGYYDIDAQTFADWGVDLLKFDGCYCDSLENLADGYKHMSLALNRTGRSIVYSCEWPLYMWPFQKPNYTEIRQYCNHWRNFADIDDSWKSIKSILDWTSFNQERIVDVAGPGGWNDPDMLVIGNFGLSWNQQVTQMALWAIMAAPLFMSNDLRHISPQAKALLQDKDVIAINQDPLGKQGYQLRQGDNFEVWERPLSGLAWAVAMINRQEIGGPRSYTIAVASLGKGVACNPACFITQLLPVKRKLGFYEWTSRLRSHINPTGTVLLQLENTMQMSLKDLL
How it was run: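 Enzyme at 2 nM final was combined with compound (0.7 nM to 77 uM) and 80 uM 4-methylumbelliferyl alpha-D-galactopyranoside in 50 mM citric acid, 0.005% Tween-20, pH 4.5. After 20 min at room temperature, fluorescence was read (Ex 365/Em 440 nm); AC50 came from Hill fits.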

[15] = target: alpha-glucosidase (Oryza sativa, rice) (UniProt Q653V4); experiment: Counterscreen for Glucocerebrosidase Inhibitors: qHTS Assay for Rice alpha-Glucosidase at pH 5.0 (AID 997);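 note: 0% = full activity with enzyme and -100% = basal without enzyme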
How it was run: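 Rice alpha-glucosidase (4 nM final) with 400 uM 4-methylumbelliferyl-alpha-D-glucopyranoside in citrate buffer pH 5.0, 20 min at room temperature, stopped at pH 10; fluorescence 365/440 nm, compounds 0.7 nM–77 uM, AC50 from Hill fits.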

[16] = Validation of Assay for Modulators of Lamin A Splicing (AID 1459; active = well fitted curve in the direction sought with a large enough effect in the signal ratio; the % refers to the signal ratio;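 note: cells exposed to compound for two days before reading; 0% is about no effect; ratio rise marks activators and ratio drop marks inhibitors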)
How it was run: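 Splicing correction is reported by an EGFP-containing lamin A minigene in stably transfected S3 HeLa cells, while DsRed2 controls for viability and nonspecific signal. Cells are exposed to compounds for 48 hrs before the GFP over RFP ratio is taken.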

[17] = target: DNA repair nuclease/redox regulator APEX1 (Homo sapiens) (UniProt P27695); experiment: qHTS Validation Assay for Inhibitors of the Human Apurinic/apyrimidinic Endonuclease 1 (APE1) (AID 1705)
Chain of DNA repair nuclease/redox regulator APEX1 (Homo sapiens) (P27695 whole entry, looked up): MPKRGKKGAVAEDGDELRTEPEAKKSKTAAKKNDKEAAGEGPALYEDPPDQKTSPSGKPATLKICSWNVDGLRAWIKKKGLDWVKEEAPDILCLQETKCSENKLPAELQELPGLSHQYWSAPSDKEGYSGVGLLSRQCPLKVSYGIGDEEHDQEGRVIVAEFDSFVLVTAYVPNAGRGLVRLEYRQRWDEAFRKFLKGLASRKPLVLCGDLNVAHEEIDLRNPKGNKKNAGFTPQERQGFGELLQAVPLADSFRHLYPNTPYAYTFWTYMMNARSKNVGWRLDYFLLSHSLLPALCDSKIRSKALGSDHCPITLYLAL
How it was run: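 Endonuclease activity of human APE1 is followed as dequenching when the enzyme incises a tetrahydrofuran abasic site in a short duplex labelled 5'-TAMRA/3'-BHQ-2 (50 nM final), after 15 min enzyme–compound preincubation at room temperature.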

[18] = Counterscreen for APE1 Inhibitors: Fluorescent Dye Displacement Validation Assay (AID 1707);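 note: plate controls were ThO with dsDNA and no compound for no effect and ThO without dsDNA for full effect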
How it was run: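 Thiazole Orange displacement from dsDNA: 250 nM ThO with 50 nM TAMRA-labelled abasic-site (tetrahydrofuran) duplex in 50 mM Tris-HCl pH7.5, 50mM NaCl, 2 mM MgCl2, 0.01% Tween-20. Loss of endpoint fluorescence (ex 480 nm, em 540 nm) flags DNA binders.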

[19] = target: Endonuclease 4 (Escherichia coli (strain K12)) (UniProt P0A6C1); experiment: Counterscreen for APE1 Inhibitors: qHTS Validation Assay for Inhibitors of Endonuclease IV (AID 1708); note: % is set by controls: 0 for no effect and ±100 for the full control effect
How it was run: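 2 nM enzyme was preincubated with compounds for 15 min at room temperature in 50 mM Tris-HCl pH 7.5, 50 mM NaCl, 2 mM MgCl2, 1 mM DTT, 0.01% Tween-20. 50 nM THF-abasic TAMRA/BHQ-2 duplex substrate started the reaction.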

[20] = qHTS for differential inhibitors of proliferation of Plasmodium falciparum line 7G8 (AID 1815);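 note: parasite growth measured after three days of incubation; plate controls were vehicle wells for no effect and reference inhibitor wells for full effect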

Cc1cccc(C)c1NC(=O)C[N+](C)(C)C
inactive: activity change, negative = inhibition [1] 0.892% | Potency [2] | activity change, negative = inhibition [3] 11.6% | activity, negative = inhibition [4] 8.11% | Potency [5] > 46 µM | Potency [6] > 46 µM | Potency [7] | Potency [8] | outcome [9] | Potency [10] | Potency [11] | Potency [12] | outcome [13] | outcome [14] | outcome [15] | outcome [16] | Potency [17] | Potency [18] | Potency [19] | Potency [20]
